Drawing on PubChem BioAssay AID2283123 (EPA ToxCast), this text covers outcome and AC50 for ten compounds.

SMILES strings stand for the structures. Records with an inconclusive call do not appear. Calls of active or inactive are those of the source. Rule for the calls: active = hit-call score of the fitted dose curve at least 0.9, where 1 is the maximum; inconclusive = response in the unintended direction; inactive = score below 0.9.

rat CYP2E1, Cyp2e1 (gene 25086), sequence (P05182 whole entry, looked up): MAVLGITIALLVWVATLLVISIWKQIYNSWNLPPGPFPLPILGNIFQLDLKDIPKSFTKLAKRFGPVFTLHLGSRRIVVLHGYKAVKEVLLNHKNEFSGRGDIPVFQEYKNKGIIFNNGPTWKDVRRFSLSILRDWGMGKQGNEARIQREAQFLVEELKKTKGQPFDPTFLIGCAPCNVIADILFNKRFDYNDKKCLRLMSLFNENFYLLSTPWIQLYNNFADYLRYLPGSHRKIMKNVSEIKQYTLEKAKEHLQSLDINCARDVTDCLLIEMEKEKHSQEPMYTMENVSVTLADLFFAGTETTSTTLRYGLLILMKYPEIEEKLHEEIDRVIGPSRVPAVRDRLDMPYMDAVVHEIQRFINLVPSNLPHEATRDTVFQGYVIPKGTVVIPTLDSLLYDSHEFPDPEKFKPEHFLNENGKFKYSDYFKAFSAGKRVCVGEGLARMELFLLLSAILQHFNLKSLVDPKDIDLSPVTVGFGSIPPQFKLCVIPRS

The target in this assay is rat CYP2E1, Cyp2e1 (gene 25086) (UniProt P05182). Briefly: NVS_ADME_rCYP2E1: NovaScreen (NVS) CYP450-related Enzyme Activity (ADME) Assay for rat CYP2E1. The protocol:
NVS_ADME_rCYP2E1 is a biochemical, single-readout assay that uses extracted gene-proteins in a cell-free assay. Measurements were taken 1 hour after chemical dosing in a 96-well plate.NVS_ADME_rCYP2E1 is one of one assay component(s) measured or calculated from the NVS_ADME_rCYP2E1 assay. It is designed to make measurements of enzyme activity, a form of enzyme reporter, as detected with fluorescence intensity signals by Fluorescence technology.Data from the assay component NVS_ADME_rCYP2E1 was analyzed into 1 assay endpoint. This assay endpoint, NVS_ADME_rCYP2E1, was analyzed in the positive analysis fitting direction relative to Acetonitrile as the negative control and baseline of activity. Using a type of enzyme reporter, loss-of-signal activity can be used to understand changes in the enzymatic activity as they relate to the gene Cyp2e1. Furthermore, this assay endpoint can be referred to as a primary readout, because this assay has produced multiple assay endpoints where this one serves a enzymatic activity function. To generalize the intended target to other relatable targets, this assay endpoint is annotated to the cyp intended target family, where the subfamily is xenobiotic metabolism.
Binding assays used specific radioligands (tritiated, iodinated) with non-radioactive competitive displacement ligands in agonist or antagonist protocols (as indicated) and various reference compounds and inhibitors to titrate specific binding to receptors and transporters. Most enzyme assays (CYPs, kinases, phosphatases, proteases, HDACs) used recombinant protein and specific substrates (fluorescence mostly, some colorimetric and radioactive) and inhibitors, followed by a biochemical separation of substrate and product. All assays for the biochemical HTS were initially run in duplicate at a single concentration (10 uM for CYP450 assays and 25 uM for all others). Assay-chemical combinations meeting a pre-defined threshold (e.g., 30% inhibition and other criteria defined below) were then run in singleton concentration-response format with maximum concentration of 20 uM for CYPs and 50 uM for all others. Each assay was run with positive and negative controls, and concurrent controls on every plate. The follow-up (secondary) screen tested active chemical-pairs in concentration series, as well as a few additional assays not tested in the primary screen, some selected negative inactives, and several cases re-run in the concentration series for confirmatory purposes.
As to `CC(C1CC1)C(O)(Cn1cncn1)c1ccc(Cl)cc1` (stereo not given), the call was inactive.

As for `N#Cc1c[nH]cc1-c1cccc2c1OC(F)(F)O2`, the AC50 is 0.254 µM (active).

Consider `S=C1NCCN1`, for which the call was inactive.

With `CCCN(CCOc1c(Cl)cc(Cl)cc1Cl)C(=O)n1ccnc1`, the AC50 is 2.54 µM (active). Take `C[Si](Cn1cncn1)(c1ccc(F)cc1)c1ccc(F)cc1`: the AC50 is 10 µM (active). In the case of `CNC(=S)S`, the outcome was inactive. On to `COP(=S)(OC)Oc1ccc([N+](=O)[O-])c(C)c1`, for which the compound was classed as inactive. As for `CCOP(=S)(OCC)Oc1ccc2c(C)c(Cl)c(=O)oc2c1`, the compound was classed as inactive.

As for `COc1nn(CSP(=S)(OC)OC)c(=O)s1`, the outcome was inactive.

On to `COP(=S)(OC)SCn1nnc2ccccc2c1=O`, for which the call was inactive.
